# Screening data (PubChem)
# Compounds with a hit are over-represented: about 1.7% of the library has one in this group of screens.
# KCNH2 WT inh: qHTS for Inhibitors of KCHN2 3.1: Wildtype qHTS | U2OS, BacMam KCNH2, thallium flux FluxOr; stronger effect = lower value | activity change, % at 1.84 µM | 340,000 tested, 0.37% active;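 active = maximum activity change below -70%; inconclusive = maximum activity change between -70% and -50%; inactive = maximum activity change above -50%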; also: % is scaled to controls: 0 for no effect and ±100 for the full control effect
#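 U2OS cells were transduced with wild-type KCNH2 virus (2.03 x 10^8 / mL) for 4 h at room temperature, then cultured overnight at 37 C. Thallium flux was read with FluxOr dye. Rate constants were normalized to DMSO controls.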
# TRHR agonist: qHTS for Small Molecule Agonists and Allosteric Enhancers of Human TRH Receptor: Primary Screen for Agonists; TRHR cells, calcium flux fluo-8, FDSS agonist mode; activation, % at 2 µM; 360,000 tested, 0.18% active; AID 493084, 2011; in the data active = activation above about 30%; also: 0% is about no effect
# Target sequence (P34981 whole entry, looked up): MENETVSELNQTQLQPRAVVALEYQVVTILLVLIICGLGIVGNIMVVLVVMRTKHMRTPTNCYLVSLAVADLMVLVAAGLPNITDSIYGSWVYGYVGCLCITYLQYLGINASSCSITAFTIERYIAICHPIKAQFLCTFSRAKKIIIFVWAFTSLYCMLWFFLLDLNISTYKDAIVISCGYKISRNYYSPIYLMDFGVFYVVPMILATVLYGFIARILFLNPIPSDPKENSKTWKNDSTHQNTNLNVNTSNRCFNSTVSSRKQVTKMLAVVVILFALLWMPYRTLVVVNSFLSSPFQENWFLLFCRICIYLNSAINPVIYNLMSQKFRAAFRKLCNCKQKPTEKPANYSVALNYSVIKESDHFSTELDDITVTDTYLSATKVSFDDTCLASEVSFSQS
#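 TRHR-expressing cells, plated overnight in medium with 10% serum, were loaded with fluo-8 calcium dye at room temperature. After a 10 s baseline, library compound was pin-added and calcium release was recorded kinetically (ex 480/em 530) as agonist response.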
# TRPML1 ag: qHTS for Agonists of the Human Mucolipin Transient Receptor Potential 1 (TRPML1). Mucolipin-1 (Homo sapiens), Q9GZU1. TRPML1-expressing cells, Ca2+ dye fluorescence, FDSS. activation, % (no concentration beside the values). 410,000 tested, 0.12% active; in the data active = activation above about 50%; inconclusive = mostly about 30% to 49%; also: 0% is about no effect
#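 Calcium fluorescence on an FDSS kinetic reader gave the read-out. Tet-induced TRPML1-DL cells were plated overnight, dye-loaded (Ca8 with quencher, 45-90 min, room temperature, dark), then read 110 s after compound addition, and again 110 s after 4uM final 54-4 (EC80).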
# TRHR PAM: qHTS for Small Molecule Agonists and Allosteric Enhancers of Human TRH Receptor: Primary Screen for Enhancers. AID 493056, 2011. Thyrotropin-releasing hormone receptor (Homo sapiens), P34981. TRHR cells, fluo-8 calcium fluorescence, EC20 TRH enhancement. 360,000 tested, 0.66% active. enhancement, % at 2 µM; in the data active = enhancement above about 30%; also: 0% is about no effect
#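 Enhancer read-out: after compound pinning and an initial kinetic agonist-mode read, an EC20 of TRH (10 nM final) was injected and fluo-8 calcium signal (Ex 480/Em 530) followed at 1 s/cycle for 100 cycles in TRHR-expressing cells.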
# TRPML1 inh: qHTS for Inhibitors of the Human Mucolipin Transient Receptor Potential 1 (TRPML1); Mucolipin-1 (Homo sapiens), Q9GZU1; TRPML1-inducible cells, Ca2+ dye fluorescence, FDSS; stronger effect = lower value; inhibition of EC80 agonist-evoked calcium signal; activity change, negative = inhibition, % (test concentration not listed); 390,000 tested, 0.02% active; in the data active = activity change below about -50%; inconclusive = between about -30% and that limit;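 also: stimulus is agonist 54-4 at its EC80 concentration; % is scaled to controls: 0 for no effect and ±100 for the full control effect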
#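 TRPML1-DL cells, Tet-induced overnight (~16 h, 37 °C) at 1,500 cells/well, were loaded with Ca8 no-wash dye plus quencher for 45-90 min at room temperature. Compounds were pinned during FDSS kinetic reading; agonist 54-4 at EC80 (4 uM final) then added.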
# KCNH2 3.1 block: qHTS for Inhibitors of KCHN2 3.1: Mutant qHTS. U2OS KCNH2 3.1, thallium flux FluxOr; stronger effect = lower value. activity change, % (tested at about 1.8 µM). 340,000 tested, 0.95% active;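 active = maximum activity change below -70%; inconclusive = maximum activity change from -70% to -50%; inactive = maximum activity change above -50%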;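 also: thallium influx rate constant from kinetic fluorescence after stimulation buffer; % is scaled to controls: 0 for no effect and ±100 for the full control effect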
#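 Measured as rate of thallium-driven FluxOr signal in transduced U2OS cells carrying the 3.1 channel, read kinetically for 2 min upon stimulation; values are rate constants scaled to DMSO control wells.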
# * = called active by the depositor; ? = inconclusive; . = not tested or not shown; ! = not active in a repeat.
SMILES,KCNH2 WT inh,TRHR agonist,TRPML1 ag,TRHR PAM,TRPML1 inh,KCNH2 3.1 block
O=c1cc(CN2CCN(c3ccccc3)CC2)c2cc(O)c(-c3ccccc3)cc2o1,2,0,0,10,-2,-11
COc1ccc(/C=N/Nc2nc(Nc3ccccc3)nc(N3CCCC3)n2)cc1,1,-1,-1,-1,-1,-13
CCOc1ccc(Br)cc1S(=O)(=O)Nc1cccc(S(=O)(=O)N2CCOCC2)c1,-223*,.,2,.,13,-9
CCCCC(=O)NC(c1ccc(C(C)C)cc1)c1ccc2cccnc2c1O (centres undefined),-9,1,0,-3,-2,-12
C#CCn1c(=NC(=O)c2ccccc2[N+](=O)[O-])sc2cc(S(C)(=O)=O)ccc21,3,0,-1,30*,6,-4
COC(=O)C1=C(C)N(Cc2ccccc2)C(=NCC2CC2)N[C@H]1c1ccc(Br)cc1,.,5,.,32*,.,.
COc1cccc(C2=CC(=O)C[C@H](c3ccc(Cl)cc3)C2)c1OC,1,0,1,4,-3,-129*
CCN(CC)S(=O)(=O)c1ccc(-c2cn3ccccc3n2)cc1,-100*,.,-1,.,-13,-4
O=C(NCCS(=O)(=O)c1ccc(Br)cc1)c1ccc(F)cc1,-251*,0,1,-2,-1,16
CC(C)C[C@@H](COc1ccccc1)N1CCN(CCc2ccccc2)CCC1=O,-20,-1,1,-9,-6,-96*
COc1ccc(CCN(C)C2CCCN(S(=O)(=O)c3ccc(C)cc3)C2)cc1OC (centres undefined),-31,0,0,-1,2,-83*
CN(C)CCCN(C(=O)c1ccco1)c1nc(-c2ccc(Cl)cc2)cs1,1,0,.,1,.,-80*
CCOc1ccc(OCC)c(S(=O)(=O)N2CCCCC2)c1,0,-1,0,-4,-5,1
CCN(CC)CC(O)COc1ccccc1C(=O)CCc1ccccc1 (centres undefined),25,3,1,-6,-1,-71*
O=C(OCCF)N1CCN(/[N+]([O-])=N/Oc2ccc([N+](=O)[O-])cc2[N+](=O)[O-])CC1,.,.,1,.,-6,.
COc1cccc(CC2(CO)CCCN(Cc3c(C)cc(C)cc3-n3cccn3)C2)c1 (centres undefined),-124*,0,2,-11,1,-102*
NNC(=O)c1ccc([N+](=O)[O-])c(CS(=O)(=O)c2ccc(Cl)cc2)c1,1,-1,0,-1,-4,-99*
O=C1CCN2C=Nc3cccc4ccc1c2c34,-12,136*,?,5,-5,-1
O=C(c1ccccc1)c1ccc(OCC(O)CN2CCN(Cc3ccccc3)CC2)cc1 (centres undefined),-19,-1,-1,-3,16,-85*
CCn1c2c(c(C)cc1=O)C(=O)CC(C)(C)C2,-17,0,0,34*,19,-13
Cc1cccc(-n2ncc(C#N)c2N)c1,12,0,2,1,?,16
COc1ccccc1CNC(=O)C1CCCC1,-6,0,0,-3,-4,-12
COc1ccc(C2C(C#N)=C(N)OC(C(C)(C)C)=C2C#N)cc1OC (centres undefined),13,0,-1,10,11,4
CCCN1CNc2c(c(=O)[nH]c(=S)n2Cc2ccc(OC)c(OC)c2)C1,.,.,0,.,.,.
COc1ccc(-c2cn[nH]c2-c2ccc(OC)cc2O)cc1,3,-1,2,4,61,11
SMILES,KCNH2 WT inh,TRHR agonist,TRPML1 ag,TRHR PAM,TRPML1 inh,KCNH2 3.1 block
NCCCn1c(C(=O)c2cc(Cl)c(N)c(Cl)c2)c2ccc(C(F)(F)F)cc2[n+]1[O-],10,3,0,5,3,-125*
COc1ccc(F)cc1CN1CCN(CC(=O)Nc2ccccc2C(=O)NC2CC2)CC1,-107*,-1,2,0,-5,-106*
O=C(COc1ccc(Cl)cc1Cl)NCC(=O)N/N=C/c1c[nH]c2ccccc12,-5,0,0,35*,-4,-5
COc1ccc(CNC(=O)COc2ccc(Br)c(C)c2)cc1,-5,0,2,8,5,10
O=C(COc1ccccc1C(=O)OCC(=O)N1CCOCC1)Nc1ccc(Br)cc1,.,.,0,.,.,.
Cc1ccc(C)c(N2CCN(C(=O)C3CCN(C(=O)c4cc5sccc5n4C)CC3)CC2)c1,.,0,1,1,5,.
COC(=O)c1ccc(CSc2nc3ccc(S(N)(=O)=O)cc3[nH]2)cc1,-13,1,-1,36*,4,4
COC(=O)CS(=O)(=O)c1nc2ccccc2nc1N1CCCCC1,.,0,1,-4,22,.
O=C(NNC(=O)c1ccc(Br)o1)c1ccc(NS(=O)(=O)c2cccs2)cc1,-8,.,1,.,-9,11
Cc1nc2nc(NC(=O)c3ccco3)[nH]n2c(=O)c1C,-2,0,4,14,12,-14
O=C(CN1C(=O)NC2(CCCC2)C1=O)NNC(=O)c1ccc(Br)cc1,1,0,0,-1,1,-5
COc1ccccc1-c1cnc(C(O)c2c(C)cc(C)cc2C)[nH]1 (centres undefined),.,.,0,.,14,.
CCCCNC(=O)C(NC(=O)c1cccc(C(F)(F)F)c1)C(=O)c1ccccc1 (centres undefined),.,.,0,.,.,.
Cc1cccc(C(=O)Nc2nnc(SCC(=O)NC3CC3)s2)c1,-6,0,0,0,-52*,10
CC(=O)NNc1ncnc2c1cnn2-c1ccc(C)c(Cl)c1,4,1,0,31*,18,14
